From PubChem BioAssay
Hits are enriched below; roughly 4.3% of the tested compounds scored in any of these assays.
SMARCA2 act: SMARCA2 function activation, primary screen | MG213 cells, MMTV-luciferase reporter, dexamethasone, overnight | 1% of 370,000 active | activation, % at 9.1 µM; in the data active means activation above about 7.8%;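 further: 0% = vehicle wells and 100% = reference activator wells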
esBAF inh: blocks esBAF chromatin remodeling in mouse ES cells; Bmi1-luciferase knock-in reporter, 24 h; 100% = twice the neutral-well signal; 2% of 350,000 active; reporter increase, % at 12.5 µM; AID 602393; in the data active means activation above about 40%; inconclusive means no clear call, values can overlap the other calls;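 further: 0% = median of the plate's neutral control wells and 100% = double that signal; a rise in the Bmi1 reporter signal indicates esBAF inhibition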
MITF TRPM1 HTS: MITF TRPM1 promoter activation in melanoma cells. 0.75% of 300,000 active. AID 588334. SK-MEL-5 TRPM1-promoter luciferase, 24 h; % of positive control, neutral wells = 0. activation, % at 12.5 µM;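 active means mean activation of at least 80% with every replicate also reaching 80%; inconclusive means mean reaches 80% but some replicate falls short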;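 further: 0% = neutral control wells and 100% = parthenolide positive control wells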
HSF1 activator: increases HSF-1 driven luciferase reporter signal | NIH3T3-HGL HSF-1 luciferase reporter, MG132, 8 h; 100% = twice DMSO control signal | activation, % at 9 µM | 1.7% of 300,000 active | AID 504408;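 active means mean replicate activation of at least 50% with a set share of replicates each reaching 50%; inconclusive means only one of those two conditions met; inactive means mean below 50% and too few replicates reaching it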;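 further: 0% = median of the neutral control wells and 100% = twice that signal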
Wnt bcat act: Wnt/beta-catenin pathway activation | activation, % at 9.35 µM | Wnt/beta-catenin reporter cell assay, activator, plate reader | 1.2% of 300,000 active; in the data active means activation above about 30%, passing the limit was not always enough; inconclusive means no clear call, values can overlap the other calls;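 further: 0% = neutral control wells and 100% = positive control wells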
HSF1 inhib: HSF1 inhibition; NIH3T3-HGL HSE-luciferase, MG132-induced, luminescence 8 h; active compounds read low; activity change, negative = inhibition, % at 7.5 µM (by protocol); 0.77% of 300,000 active;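 active means more than half of replicate wells show activity change below -50%, luminescence cut by over half; inconclusive means some wells, but at most half, below -50%; inactive means no replicate well below -50%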;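 further: luciferase reports HSF-1 transcriptional activity via heat shock element; 0% = median of DMSO wells and -100% = zero luminescence signal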
SMARCA2 act conf: SMARCA2 activation, confirmation screen; shares compounds with SMARCA2 act; MG213 cells, MMTV-luciferase with dexamethasone, luminescence, overnight; MG213 cells expressing E1A, Rb sequestered; DMSO wells 0%, reference activator 100%; activation, % at 9.1 µM; 30% of 3,500 active;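 active means activation above its plate's cutoff, the mean activation of tested wells plus 3 SD, cut at about 7.9% in these data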
GAL4-VP16 Luc: counter-screen for SMARCA2 activators: GAL4-VP16 luciferase reporter activation; 41% of 3,500 active; AID 686939; activation, % at 9.1 µM; shares compounds with SMARCA2 act; HEK293 GAL4-VP16 pG5luc reporter, luciferase luminescence; scaled: DMSO wells 0%, SAHA wells 100%;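 active means activation above the solvent-only control well mean plus 3 SD, averaged across control plates, cut at about 5.2% in these data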
* = called active by the depositor; ? = inconclusive; / = no result given.

SMILES	SMARCA2 act	esBAF inh	MITF TRPM1 HTS	HSF1 activator	Wnt bcat act	HSF1 inhib	SMARCA2 act conf	GAL4-VP16 Luc
COc1ccc(NC(=O)Nc2cccc3c2O[C@@H](CN(C)C(=O)Nc2cccc4ccccc24)[C@H](C)CN([C@H](C)CO)C3=O)cc1	/	21.4	/	/	/	/	/	/
CCN(CC)C(=O)CN(C#N)c1nc(C)cc(C)n1	2.5	-1.6	4.2	20.0	0.6	-0.7	/	/
O=C(C[C@H]1C[C@H]2c3cc(NC(=O)c4cccnc4)ccc3O[C@H]2[C@H](CO)O1)NCc1cccc(F)c1	/	5.0	/	/	/	/	/	/
C[C@H]1CN([C@@H](C)CO)C(=O)c2cccc(NC(=O)Nc3cccc4ccccc34)c2O[C@@H]1CN(C)C(=O)Nc1ccc2c(c1)OCO2	/	1.2	/	/	/	/	/	/
CC(=O)c1nn(-c2cccc(Br)c2)cc1C(=O)c1ccco1	8.4*	-1.7	/	-12.3	-4.0	-6.6	-2.9	1.4
CCC(=O)N[C@H]1C=C[C@H](CC(=O)NCc2ccc(OC)cc2)O[C@@H]1CO	/	-1.0	/	/	/	/	/	/
CO[C@@H]1CN(C)C(=O)c2cc(NC(=O)C3CCC3)ccc2OC[C@@H](C)N(C(=O)CN(C)C)C[C@@H]1C	/	-1.1	/	/	/	/	/	/
Cc1noc(C)c1S(=O)(=O)Nc1cccc2c1O[C@H](CN(C)S(=O)(=O)c1cccs1)[C@H](C)CN([C@@H](C)CO)C2=O	/	-2.6	/	/	/	/	/	/
Nc1cc(=O)[nH]c(SCc2nnnn2-c2ccc(Cl)cc2)n1	9.4*	-6.7	2.7	10.4	-0.4	1.5	2.8	0.3
COc1ccc(-c2cc(NC=O)c3ncc(-c4ccc(OC)c(OC)c4)n3c2)cc1OC	13.3*	-19.0	/	/	3.7	/	15.1*	8.6*
O=C(Oc1c(CN2CCOCC2)cc(Cl)c2cccnc12)c1ccccc1F	39.3*	/	-67.9	5.5	19.1	2.3	12.8*	0.7
Oc1ccc(NC(=S)N=Nc2c(O)[nH]c3ccccc23)cc1	9.7*	65.5*	34.2	32.4	?	2.1	4.4	14.7*
CCc1cccc2c(C(=O)COC(=O)c3c(C)noc3C)c[nH]c12	8.6*	2.3	18.7	14.8	-4.3	8.7	3.8	0.4
CC(C)N1CCN(c2ccncc2S(=O)(=O)N2CCCCC2)CC1	-3.0	/	/	/	-0.7	/	/	/
Cc1ccc(C)c(OCC(=O)O/N=C(\N)c2ccccn2)c1	9.2*	72.1*	95.7*	33.2	45.4*	10.8	4.0	8.2*
C=CCc1ccc(OCC(O)CN2CCN(Cc3ccc(Cl)cc3)CC2)c(OC)c1 (stereo unspecified)	-3.3	/	-2.8	48.9	-0.8	13.2	/	/
CC(C(=O)OCC(=O)c1c(N)n(C)c(=O)n(C)c1=O)N1C(=O)c2ccccc2C1=O (stereo unspecified)	10.4*	/	9.1	-6.8	-3.2	-1.4	7.1	0.1
O=C(CN1C(=O)S/C(=C\C=C\c2ccccc2)C1=O)Nc1ccc(C(=O)O)cc1	-2.0	3.7	3.8	-2.4	-1.5	11.4	/	/
CC(C)CN1C(=O)c2ccc(NC(=O)C3CC3)cc2C1=O	-1.9	0.0	12.2	7.8	1.3	8.1	/	/
CC12CCC(c3c(C(=O)O)nn(-c4ccccc4)c31)C2(C)C (stereo unspecified)	9.4*	5.4	14.0	1.6	-0.7	-0.3	-2.2	0.0
O=c1[nH]c2ccccc2c2nc3ccccn3c12	12.0*	49.5*	/	6.4	-3.7	3.7	16.3*	7.1*
O=C(C=Cc1ccccc1)CC(c1ccccc1)N1CCOCC1 (stereo unspecified)	8.8*	/	-74.6	/	9.7	/	7.2	2.8
CC1CN(C2=NC(=O)/C(=C3/C(=O)N(Cc4ccc(F)cc4)c4ccccc43)S2)CC(C)O1 (stereo unspecified)	-0.5	/	/	10.9	-2.1	2.8	/	/
